According to PubChem BioAssay AID1159580 (chemical genetic matrix, 2015):
Among all 5,500 compounds or so, about 2,000 (36%) were called active. About 18% were inconclusive and are not listed. No stated cut-off is given here; in the data, active means normalized growth mostly below about 0.91 (no sharp cut-off); inconclusive means no clear call, values can overlap the other calls; inactive means mostly above about 0.92. The list shows a part of the results.

Test: chemical genetic growth profiling, strain panel (AID 1159580);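 further: tested at 20 µM; growth read once vehicle control cultures reached saturation at 30 °C; 1 = growth at the plate median or of vehicle wells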
Conditions: growth OD

Measured: normalized growth

COc1cc2c(cc1OC)C1(O)C(=O)c3ccc(O)c(C(=O)O)c3OC1CO2 (stereo not drawn)
inactive: S. cerevisiae deletion strains, locus YKL009W, strain mrt4, stronger effect = lower value 1.06 | S. cerevisiae deletion strains, locus YKL068W, stronger effect = lower value 0.983 | S. cerevisiae deletion strains, locus YKL085W, strain MDH1 (second series), stronger effect = lower value 0.975 | S. cerevisiae deletion strains, locus YKL085W, strain MDH1, stronger effect = lower value 0.975 | S. cerevisiae deletion strains, locus YKL160W, strain elf1, stronger effect = lower value 0.984 | S. cerevisiae deletion strains, locus YKL190W, strain CNB1, stronger effect = lower value 0.991 | S. cerevisiae deletion strains, locus YKR001C, strain vps1, stronger effect = lower value 1.01 | S. cerevisiae deletion strains, locus YKR026C, strain gcn3, stronger effect = lower value 0.99 | S. cerevisiae deletion strains, locus YKR091W, strain srl3, stronger effect = lower value 0.992 | S. cerevisiae deletion strains, locus YLL001W, strain dnm1, stronger effect = lower value 1 | S. cerevisiae deletion strains, locus YLL026W, stronger effect = lower value 0.993 | S. cerevisiae deletion strains, locus YLL041C, strain sdh2, stronger effect = lower value 0.998 | S. cerevisiae deletion strains, locus YLR027C, strain aat2, stronger effect = lower value 0.998 | S. cerevisiae deletion strains, locus YLR039C, strain RIC1, stronger effect = lower value 1.08 | S. cerevisiae deletion strains, locus YLR058C, strain SHM2, stronger effect = lower value 1.01 | S. cerevisiae deletion strains, locus YLR102C, strain apc9, stronger effect = lower value 0.975 | S. cerevisiae deletion strains, locus YLR113W, strain HOG1, stronger effect = lower value 0.982 | S. cerevisiae deletion strains, locus YLR221C, strain rsa3, stronger effect = lower value 1.02 | S. cerevisiae deletion strains, locus YLR258W, strain gsy2, stronger effect = lower value 0.99 | S. cerevisiae deletion strains, locus YLR262C, strain YPT6 (second series), stronger effect = lower value 1.02 | S. cerevisiae deletion strains, locus YLR262C, strain YPT6, stronger effect = lower value 1.08 | S. cerevisiae deletion strains, locus YLR268W, strain sec22, stronger effect = lower value 1.02 | S. cerevisiae deletion strains, locus YLR320W, strain mms22, stronger effect = lower value 1.01 | S. cerevisiae deletion strains, locus YLR330W, strain CHS5, stronger effect = lower value 1 | S. cerevisiae deletion strains, locus YLR342W, strain FKS1, stronger effect = lower value 1.02 | S. cerevisiae deletion strains, locus YLR357W, strain rsc2, stronger effect = lower value 0.987 | S. cerevisiae deletion strains, locus YLR370C, strain arc18, stronger effect = lower value 0.988 | S. cerevisiae deletion strains, locus YLR371W, strain rom2, stronger effect = lower value 1 | S. cerevisiae deletion strains, locus YLR384C, strain iki3, stronger effect = lower value 0.985 | S. cerevisiae deletion strains, locus YLR418C, strain cdc73, stronger effect = lower value 1 | S. cerevisiae deletion strains, locus YML016C, strain PPZ1, stronger effect = lower value 1.01 | S. cerevisiae deletion strains, locus YML032C, strain rad52, stronger effect = lower value 1.01 | S. cerevisiae deletion strains, locus YML120C, strain ndi1, stronger effect = lower value 1 | S. cerevisiae deletion strains, locus YML124C, strain tub3, stronger effect = lower value 0.99 | S. cerevisiae deletion strains, locus YMR058W, strain fet3, stronger effect = lower value 0.995 | S. cerevisiae deletion strains, locus YMR078C, strain ctf18, stronger effect = lower value 0.992 | S. cerevisiae deletion strains, locus YMR125W, strain sto1, stronger effect = lower value 0.983 | S. cerevisiae deletion strains, locus YMR129W, stronger effect = lower value 0.987 | S. cerevisiae deletion strains, locus YMR205C, strain PFK2, stronger effect = lower value 1.02 | S. cerevisiae deletion strains, locus YMR223W, strain ubp8, stronger effect = lower value 0.98 | S. cerevisiae deletion strains, locus YMR231W, strain pep5, stronger effect = lower value 0.994 | S. cerevisiae deletion strains, locus YMR307W, strain GAS1, stronger effect = lower value 1.18 | S. cerevisiae deletion strains, locus YNL067W, strain RPL9B, stronger effect = lower value 0.977 | S. cerevisiae deletion strains, locus YNL071W, strain lat1, stronger effect = lower value 0.991 | S. cerevisiae deletion strains, locus YNL128W, strain TEP1, stronger effect = lower value 1 | S. cerevisiae deletion strains, locus YNL153C, strain GIM3, stronger effect = lower value 0.991 | S. cerevisiae deletion strains, locus YNL183C, strain NPR1, stronger effect = lower value 0.94 | S. cerevisiae deletion strains, locus YNL209W, strain ssb2, stronger effect = lower value 0.989 | S. cerevisiae deletion strains, locus YNL233W, strain BNI4, stronger effect = lower value 0.996 | S. cerevisiae deletion strains, locus YNL248C, strain rpa49, stronger effect = lower value 0.974 | S. cerevisiae deletion strains, locus YNL250W, strain rad50, stronger effect = lower value 0.968 | S. cerevisiae deletion strains, locus YNL271C, strain bni1, stronger effect = lower value 0.99 | S. cerevisiae deletion strains, locus YNL298W, strain CLA4, stronger effect = lower value 0.985 | S. cerevisiae deletion strains, locus YNL307C, strain MCK1, stronger effect = lower value 0.984 | S. cerevisiae deletion strains, locus YNL322C, strain KRE1 (second series), stronger effect = lower value 1.01 | S. cerevisiae deletion strains, locus YNL322C, strain KRE1, stronger effect = lower value 0.988 | S. cerevisiae deletion strains, locus YNR049C, strain mso1, stronger effect = lower value 0.996 | S. cerevisiae deletion strains, locus YNR052C, strain pop2, stronger effect = lower value 0.999 | S. cerevisiae deletion strains, locus YOL006C, strain TOP1, stronger effect = lower value 1.38 | S. cerevisiae deletion strains, locus YOL012C, strain htz1 0.856 | S. cerevisiae deletion strains, locus YOL147C, strain pex11, stronger effect = lower value 0.995 | S. cerevisiae deletion strains, locus YOR001W, strain rrp6, stronger effect = lower value 1.02 | S. cerevisiae deletion strains, locus YOR061W, strain CKA2, stronger effect = lower value 1.05 | S. cerevisiae deletion strains, locus YOR069W, strain VPS5, stronger effect = lower value 0.989 | S. cerevisiae deletion strains, locus YOR070C, strain gyp1, stronger effect = lower value 0.984 | S. cerevisiae deletion strains, locus YOR080W, strain dia2, stronger effect = lower value 0.998 | S. cerevisiae deletion strains, locus YOR083W, strain WHI5, stronger effect = lower value 0.999 | S. cerevisiae deletion strains, locus YOR106W, strain vam3, stronger effect = lower value 0.997 | S. cerevisiae deletion strains, locus YOR136W, strain idh2, stronger effect = lower value 1 | S. cerevisiae deletion strains, locus YOR144C, strain elg1, stronger effect = lower value 0.994 | S. cerevisiae deletion strains, locus YOR184W, strain ser1, stronger effect = lower value 1.07 | S. cerevisiae deletion strains, locus YOR231W, strain MKK1, stronger effect = lower value 0.989 | S. cerevisiae deletion strains, locus YOR265W, strain rbl2, stronger effect = lower value 1.01 | S. cerevisiae deletion strains, locus YOR270C, strain vph1, stronger effect = lower value 1.01 | S. cerevisiae deletion strains, locus YOR290C, strain snf2, stronger effect = lower value 0.978 | S. cerevisiae deletion strains, locus YOR316C, strain cot1, stronger effect = lower value 0.976 | S. cerevisiae deletion strains, locus YPL051W, strain arl3, stronger effect = lower value 0.982 | S. cerevisiae deletion strains, locus YPL078C, strain atp4, stronger effect = lower value 0.98 | S. cerevisiae deletion strains, locus YPL106C, strain sse1, stronger effect = lower value 0.991 | S. cerevisiae deletion strains, locus YPL240C, strain hsp82, stronger effect = lower value 0.977 | S. cerevisiae deletion strains, locus YPL241C, strain CIN2, stronger effect = lower value 0.983 | S. cerevisiae deletion strains, locus YPL256C, strain CLN2, stronger effect = lower value 0.95 | S. cerevisiae deletion strains, locus YPR119W, strain clb2, stronger effect = lower value 0.973 | S. cerevisiae deletion strains, locus YPR141C, strain kar3, stronger effect = lower value 0.96 | S. cerevisiae deletion strains, locus YPR163C, strain tif3, stronger effect = lower value 0.997 | S. cerevisiae deletion strains, locus YPR167C, strain met16, stronger effect = lower value 1 | S. cerevisiae deletion strains, strain wtn01, stronger effect = lower value 1.03 | S. cerevisiae strains, strain wild type, stronger effect = lower value 1.04
